From PubChem BioAssay (Tox21)
Inconclusive results are not listed. Activity calls are given as the source filed them. Calls come from the whole dose curve; as a rule, active = well fitted curve in the direction sought with a large enough effect in the repeat runs; inconclusive = weak or mixed curves; inactive = no such curve, though single readings can be large; an effect the other way counts as inactive or inconclusive.

Legend:
[1] = qHTS RealTime-Glo MT Cell Viability Assay in HepG2 cells - 24 hour (AID 1224867); note: nearly all actives have a fitted effect of over 50% in size
Procedure, shortened: (§1)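 HepG2 suspension premixed with RealTime-Glo reagents is plated at 600 cells per well and left 5 h at 37 C/5% CO2. Compounds in DMSO then go in, and bioluminescence reflecting viable cell number is recorded over 40 h.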

[2] = qHTS RealTime-Glo MT Cell Viability Assay in HEK293 cells - 32 hour (AID 1224868); note: top concentration of the series differs between compounds; nearly all actives have a fitted effect of over 50% in size
Procedure, shortened: (§2)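 Reads taken at 0, 8, 16, 24, 32 and 40 h from the same wells. HEK293 cells (600/well) carried RealTime-Glo reagents from seeding, with compound added after a 5 h settle at 37 C.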

[3] = A CellTox Green Cytotoxicity Assay to monitor cytotoxicity in HEK293 cells - 0 hour (AID 1224869); note: nearly all actives have a fitted effect of over 50% in size
Procedure, shortened: (§3)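 Fluorescence intensity, read at 0, 8, 16, 24, 32 and 40 h of compound treatment, reflected dye binding to DNA of dead HEK293 cells; compounds (23 nL, DMSO) were added 5 h after plating cells with reagent.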

[4] = qHTS RealTime-Glo MT Cell Viability Assay in HepG2 cells - 40 hour (AID 1224870); note: nearly all actives have a fitted effect of over 50% in size
Procedure, shortened: (§4)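 HepG2 cells (600/well) mixed with RealTime-Glo MT reagent, settled 5 h at 37 C/5% CO2 before compound addition. Nonlytic NanoLuc luminescence from viable-cell prosubstrate reduction read repeatedly during 40 h treatment at 37 C.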

[5] = A CellTox Green Cytotoxicity Assay to monitor cytotoxicity in HEK293 cells - 40 hour (AID 1224871); note: nearly all actives have a fitted effect of over 45% in size
Procedure, shortened: as §3

[6] = qHTS RealTime-Glo MT Cell Viability Assay in HEK293 cells - 16 hour (AID 1224872)
Procedure, shortened: as §2

[7] = qHTS RealTime-Glo MT Cell Viability Assay in HepG2 cells - 8 hour (AID 1224873); note: nearly all actives have a fitted effect of over 55% in size
Procedure, shortened: as §4

[8] = qHTS RealTime-Glo MT Cell Viability Assay in HEK293 cells - 40 hour (AID 1224874); conditions: RealTime-Glo luminescence, active compounds read low; note: nearly all actives have a fitted effect of over 50% in size
Procedure, shortened: (§5)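 Viable HEK293 cells reduce a cell-permeant prosubstrate; the product diffuses out and is consumed by NanoLuc in the medium to give light. Compounds went in after a 5 h incubation and plates were read over the treatment course.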

[9] = A CellTox Green Cytotoxicity Assay to monitor cytotoxicity in HEK293 cells - 24 hour (AID 1224875); note: series mostly up to about 77 µM; nearly all actives have a fitted effect of over 45% in size
Procedure, shortened: as §3

[10] = A CellTox Green Cytotoxicity Assay to monitor cytotoxicity in HepG2 cells - 16 hour (AID 1224876); note: nearly all actives have a fitted effect of over 45% in size
Procedure, shortened: (§6)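 Using 1536-well format, dye-containing HepG2 suspension was seeded, allowed 5 h at 37 C/5% CO2, dosed by pintool with compounds, positive and negative controls, and imaged for fluorescence across 40 h.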

[11] = qHTS RealTime-Glo MT Cell Viability Assay in HepG2 cells - 32 hour (AID 1224877); note: nearly all actives have a fitted effect of over 55% in size
Procedure, shortened: as §1

[12] = A CellTox Green Cytotoxicity Assay to monitor cytotoxicity in HepG2 cells - 24 hour (AID 1224878); note: nearly all actives have a fitted effect of over 45% in size
Procedure, shortened: as §6

[13] = A CellTox Green Cytotoxicity Assay to monitor cytotoxicity in HepG2 cells - 40 hour (AID 1224879); note: nearly all actives have a fitted effect of over 40% in size
Procedure, shortened: as §6

[14] = qHTS RealTime-Glo MT Cell Viability Assay in HEK293 cells - 0 hour (AID 1224880)
Procedure, shortened: as §5

[15] = A CellTox Green Cytotoxicity Assay to monitor cytotoxicity in HEK293 cells - 32 hour (AID 1224881); note: nearly all actives have a fitted effect of over 40% in size
Procedure, shortened: as §3

[16] = A CellTox Green Cytotoxicity Assay to monitor cytotoxicity in HepG2 cells - 0 hour (AID 1224882); note: nearly all actives have a fitted effect of over 35% in size
Procedure, shortened: as §6

[17] = A CellTox Green Cytotoxicity Assay to monitor cytotoxicity in HepG2 cells - 32 hour (AID 1224883); note: nearly all actives have a fitted effect of over 50% in size
Procedure, shortened: as §6

[18] = A CellTox Green Cytotoxicity Assay to monitor cytotoxicity in HEK293 cells - 8 hour (AID 1224884); note: nearly all actives have a fitted effect of over 35% in size
Procedure, shortened: as §3

[19] = qHTS RealTime-Glo MT Cell Viability Assay in HepG2 cells - 16 hour (AID 1224885); note: nearly all actives have a fitted effect of over 50% in size
Procedure, shortened: as §1

[20] = qHTS RealTime-Glo MT Cell Viability Assay in HEK293 cells - 24 hour (AID 1224886)
Procedure, shortened: as §2
% is set by controls: 0 for no effect and ±100 for the full control effect.

C=CC(=O)OCCOCCOCC
inactive: outcome [1] | outcome [2] | outcome [3] | outcome [4] | Potency [5] | outcome [6] | outcome [7] | max response [8] 21.6% | Potency [9] | Potency [10] | outcome [11] | Potency [12] | Potency [13] | Potency [14] | Potency [15] | Potency [16] | Potency [17] | Potency [18] | outcome [19] | outcome [20]

C=CCN(CC=C)CC=C
inactive: outcome [1] | outcome [2] | outcome [3] | outcome [4] | Potency [5] | outcome [6] | outcome [7] | max response [8] 12.2% | Potency [9] | Potency [10] | outcome [11] | Potency [12] | Potency [13] | Potency [14] | Potency [15] | Potency [16] | Potency [17] | Potency [18] | outcome [19] | outcome [20]

C[C@@H](CN1CC(=O)NC(=O)C1)N1CC(=O)NC(=O)C1
inactive: outcome [1] | outcome [2] | outcome [3] | outcome [4] | Potency [5] | outcome [6] | outcome [7] | max response [8] -3.41% | Potency [9] | Potency [10] | outcome [11] | Potency [12] | Potency [13] | Potency [14] | Potency [15] | Potency [16] | Potency [17] | Potency [18] | outcome [19] | outcome [20]

CC1=C(O)C(=O)CO1
inactive: outcome [1] | outcome [2] | outcome [3] | outcome [4] | Potency [5] | outcome [6] | outcome [7] | max response [8] 0.017% | Potency [9] | Potency [10] | outcome [11] | Potency [12] | Potency [13] | Potency [14] | Potency [15] | Potency [16] | Potency [17] | Potency [18] | outcome [19] | outcome [20]

CCCC(=O)OC
inactive: outcome [1] | outcome [2] | outcome [3] | outcome [4] | Potency [5] | outcome [6] | outcome [7] | max response [8] -2.73% | Potency [9] | Potency [10] | outcome [11] | Potency [12] | Potency [13] | Potency [14] | Potency [16] | Potency [17] | Potency [18] | outcome [19] | outcome [20]

C[Si](C)(C)O[Si](O)(O)O
inactive: outcome [1] | outcome [2] | outcome [3] | outcome [4] | Potency [5] | outcome [6] | outcome [7] | max response [8] 0.476% | Potency [9] | Potency [10] | outcome [11] | Potency [12] | Potency [13] | Potency [14] | Potency [15] | Potency [16] | Potency [17] | Potency [18] | outcome [19] | outcome [20]

COC(=O)c1ccccc1Cl
inactive: outcome [1] | outcome [2] | outcome [3] | outcome [4] | Potency [5] | outcome [6] | outcome [7] | max response [8] 2.48% | Potency [9] | Potency [10] | outcome [11] | Potency [12] | Potency [13] | Potency [14] | Potency [15] | Potency [16] | Potency [17] | Potency [18] | outcome [19] | outcome [20]

CCCC[O][Al]([O]CCCC)[O]CCCC
inactive: outcome [1] | outcome [2] | outcome [3] | outcome [4] | Potency [5] | outcome [6] | outcome [7] | max response [8] 2.78% | Potency [9] | Potency [10] | outcome [11] | Potency [12] | Potency [13] | Potency [14] | Potency [15] | Potency [16] | Potency [17] | Potency [18] | outcome [19] | outcome [20]

O=S(=O)(O)CC(O)CCl (stereo not drawn)
inactive: outcome [1] | outcome [2] | outcome [3] | outcome [4] | Potency [5] | outcome [6] | outcome [7] | max response [8] 5.44% | Potency [9] | Potency [10] | outcome [11] | Potency [12] | Potency [13] | Potency [14] | Potency [15] | Potency [16] | Potency [17] | Potency [18] | outcome [19] | outcome [20]

COc1cc(NS(=O)(=O)c2ccc(N)cc2)ncn1
inactive: outcome [1] | outcome [2] | outcome [3] | outcome [4] | Potency [5] | outcome [6] | outcome [7] | max response [8] 7.65% | Potency [9] | Potency [10] | outcome [11] | Potency [12] | Potency [13] | Potency [14] | Potency [15] | Potency [16] | Potency [17] | Potency [18] | outcome [19] | outcome [20]

O=S(=O)(O)c1cc(I)c(O)c2ncccc12
inactive: outcome [1] | outcome [2] | outcome [3] | outcome [4] | Potency [5] | outcome [6] | outcome [7] | max response [8] 5.82% | Potency [9] | Potency [10] | outcome [11] | Potency [12] | Potency [13] | Potency [14] | Potency [15] | Potency [16] | Potency [17] | Potency [18] | outcome [19] | outcome [20]

CCc1ccc(CC)cc1
inactive: outcome [1] | outcome [2] | outcome [3] | outcome [4] | Potency [5] | outcome [6] | outcome [7] | max response [8] 4.78% | Potency [9] | Potency [10] | outcome [11] | Potency [12] | Potency [13] | Potency [14] | Potency [16] | Potency [17] | Potency [18] | outcome [19] | outcome [20]

COC(C)(C)CC(C)=O
inactive: outcome [1] | outcome [2] | outcome [3] | outcome [4] | Potency [5] | outcome [6] | outcome [7] | max response [8] 1.4% | Potency [9] | Potency [10] | outcome [11] | Potency [12] | Potency [13] | Potency [14] | Potency [15] | Potency [16] | Potency [17] | Potency [18] | outcome [19] | outcome [20]
